# The list is not random: actives were taken first. Their share in the collection is about 3.6%.
# PMP22 txn prim – modulators of PMP22 gene transcription in S16 Schwann cells | Potency, µM (top dose mostly 57.5 µM), without a hit: at the top dose activity change, negative = inhibition, most hits filed as inhibitors | 43,000 tested, 2% active | S16 Pmp22-F2sN Schwann cells, FLuc/NLuc coincidence luminescence, 24 h; active means clear falling dose curves in both reporters; inconclusive means both reporters move, but less clearly or upward; inactive means either reporter flat; the % is the NLuc reporter signal; further: potency means the concentration at half of the fitted maximal effect; on the % scale 0 is the no-effect control and ±100 the full control effect
#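 S16(c9) Schwann cells with FLuc/NLuc coincidence reporter in the Pmp22 3' UTR; compounds pin-transferred, 24 h at 37C. Dual-luciferase read: FLuc first, then NLuc after Stop&Glo, each 10 min at room temperature.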
# S16 F2sN tox – cytotoxicity in S16 Pmp22-F2sN Schwann cells | 43,000 tested, 0.48% active | Potency, µM (series often up to 57.5 µM), without a hit: top-dose activity change, negative = cytotoxicity, actives largely listed as cytotoxic | S16 Pmp22-F2sN Schwann cells viability, CellTiter-Glo, 24 h; further: potency means the concentration at half of the fitted maximal effect; on the % scale 0 is the no-effect control and ±100 the full control effect; nearly all actives have a fitted effect of over 65% in size
#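 CellTiter-Glo counter-screen, qHTS, 1536-well. Cells: S16(c9) Pmp22-F2sN, 500-1,000/well in DMEM + 10% FBS. Cpd 23 nL pin transfer, 24 h, 37C/5% CO2. Read: luminescence, CCD imager.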
# pS6 MEF inh – inhibitors of mTORC1 signaling in Tsc2-/- p53-/- MEF cells | Potency, µM (titrated, usually from 38.3 µM), for the others: at the top dose activity change, negative = inhibition, most hits filed as inhibitors | Tsc2-/- p53-/- MEF, phospho-rpS6 immunofluorescence/PI, 24 h | AID 493208 | 44,000 tested, 0.78% active;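 further: potency means the concentration at half of the fitted maximal effect; plate controls were DMSO for no effect and rapamycin for full effect; nearly all actives have a fitted effect of over 50% in size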
#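 Tsc2-/-, p53-/- mouse embryonic fibroblasts (empty-vector line) exposed to compound 24 hrs at 37 C, fixed, immunostained for phospho-rpS6 and counterstained with propidium iodide. Acumen laser scanning gives % positive cells from Alexa 488/PI ratio, thresholded using 7.5 nM rapamycin; PI count gives viability.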
# GALC G270D up – raises human GALC G270D mutant activity in cells; P54803; AID 1159614; 145M-Twi-hGALC-G270D cells (Twitcher mouse brain line with human GALC G270D), HMU-beta-Gal fluorescence, 48 h; 45,000 tested, 0.1% active; Potency, µM (titrated, usually from 57.5 µM), hits mostly activators; further: potency means the concentration at half of the fitted maximal effect; 0% is about no effect; nearly all actives have a fitted effect of over 65% in size
# Target sequence (P54803 whole entry G286D): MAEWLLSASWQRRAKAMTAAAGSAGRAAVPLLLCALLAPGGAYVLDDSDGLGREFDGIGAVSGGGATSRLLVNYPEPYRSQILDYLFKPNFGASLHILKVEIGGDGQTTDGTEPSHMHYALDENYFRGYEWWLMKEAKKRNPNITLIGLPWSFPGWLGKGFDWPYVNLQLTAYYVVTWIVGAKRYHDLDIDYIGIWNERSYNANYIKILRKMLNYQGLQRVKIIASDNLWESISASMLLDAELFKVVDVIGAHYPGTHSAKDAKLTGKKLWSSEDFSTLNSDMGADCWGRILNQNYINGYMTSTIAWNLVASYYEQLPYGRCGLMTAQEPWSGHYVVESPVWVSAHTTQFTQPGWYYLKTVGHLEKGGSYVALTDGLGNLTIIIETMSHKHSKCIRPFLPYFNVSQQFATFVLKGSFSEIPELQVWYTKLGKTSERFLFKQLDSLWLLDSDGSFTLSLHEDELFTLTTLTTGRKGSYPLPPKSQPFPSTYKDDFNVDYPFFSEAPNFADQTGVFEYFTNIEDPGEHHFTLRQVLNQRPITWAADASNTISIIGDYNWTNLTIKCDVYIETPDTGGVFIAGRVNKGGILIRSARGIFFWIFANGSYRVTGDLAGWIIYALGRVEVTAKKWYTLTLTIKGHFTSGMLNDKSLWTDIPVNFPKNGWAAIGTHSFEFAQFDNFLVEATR
#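 Fluorogenic HMU-b-Gal hydrolysis (0.1 mM final, pH 5.2 citrate-phosphate with 1 mg/mL sodium taurocholate; carbonate stop buffer) measures mutant GALC activity after compound treatment of live 145M-Twi Twitcher brain cells stably carrying human GALC-G270D, with wild-type GALC line alongside; activation sought.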
# SKOV3 invasion – inhibitors of ovarian cancer cell adhesion and invasion in omental model. AID 1963576. Potency, µM (titrated, usually from 45.8 µM), for inactives: at the top dose activity change, negative = inhibition, actives largely listed as inhibitors. 46,000 tested, 0.1% active. SKOV3ip1-GFP adhesion/invasion on 3D omental model, fluorescence;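 further: potency means the concentration at half of the fitted maximal effect; plate controls were DMSO wells for no effect and tomatine positive control wells for full effect; nearly all actives have a fitted effect of over 65% in size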
#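 A 3D layer of primary human omental fibroblasts, mesothelial cells, fibronectin and collagen I, grown 48 hr, received SKOV3ip1-GFP cells in serum-free medium plus compounds at 0.36-46 umol/L. After 2 hr RT and 16 hr 37 C, fixed adherent GFP cells were counted; normalized to DMSO and tomatine.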
# NTMT1 inhibitor – blocks human N-terminal methyltransferase 1 activity | AID 1645870 | Q9BV86 | Potency, µM (doses to about 114 µM), inactives show top-dose activity change, negative = inhibition, most hits filed as inhibitors | 59,000 tested, 2.5% active | NTMT1 MTase-Glo SAH luminescence, purified enzyme;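 further: potency means the concentration at half of the fitted maximal effect; plate controls were DMSO vehicle for no effect and no enzyme for full effect; nearly all actives have a fitted effect of over 65% in size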
# NLuc sat counter – counter-screen for PMP22 expression modulators: NanoLuc inhibition, saturating substrate; shares compounds with PMP22 txn prim; Secreted NLuc enzyme (filtered S16 cell medium), Nano-Glo luminescence; Potency, µM (doses to about 57.5 µM), inactives show at the top dose activity change, negative = inhibition, usual class: inhibitors; 690 tested, 4% active; AID 1508638; further: potency means the concentration at half of the fitted maximal effect; on the % scale 0 is the no-effect control and ±100 the full control effect
# NLuc Km ctr – counter-screen for PMP22 expression modulators: NanoLuc inhibition at Km; shares compounds with PMP22 txn prim; secreted NLuc enzyme, coelenterazine luminescence, Km conditions; Potency, µM (series often up to 57.5 µM), without a hit: top-dose activity change, negative = inhibition, most hits filed as inhibitors; 690 tested, 5% active; further: potency means the concentration at half of the fitted maximal effect; on the % scale 0 is the no-effect control and ±100 the full control effect
# FLuc counter – firefly luciferase enzyme inhibition artifact for PMP22 screen; AID 1508640; shares compounds with PMP22 txn prim; purified P. pyralis FLuc, luminescence, 10 min; 690 tested, under 10 active; Potency, µM (top dose mostly 57.5 µM), inactives show top-dose activity, negative = inhibition, most hits filed as inhibitors; further: % of control where 0% means no effect
# S16 F2sN tox cnf – confirmation of cytotoxicity in S16 Pmp22-F2sN Schwann cells (luciferase reporters placed in the Pmp22 gene) | shares compounds with PMP22 txn prim | S16 Schwann cells viability, CellTiter-Glo ATP luminescence, 24 h | Potency, µM (titrated, usually from 57.5 µM), for inactives: top-dose activity change, negative = viability loss, most hits filed as cytotoxic | 690 tested, 7% active | AID 1508641; further: potency means the concentration at half of the fitted maximal effect; on the % scale 0 is the no-effect control and ±100 the full control effect
# PMP22 txn conf – PMP22 transcription modulation, confirmatory. S16 Schwann cells Pmp22-F2sN, dual luciferase, 24 h. AID 1508646. 690 tested, 22% active. shares compounds with PMP22 txn prim. Potency, µM (series often up to 57.5 µM), without a hit: top-dose activity change, negative = inhibition, actives largely listed as inhibitors; active means clear falling dose curves in both reporters; inconclusive means both reporters move, but less clearly or upward; inactive means either reporter flat; the % is the FLuc reporter signal; further: potency means the concentration at half of the fitted maximal effect
# PMP22 prot conf – confirmation of modulators of rat PMP22 protein expression | AID 1508647 | Potency, µM (titrated, usually from 27.9 µM), without a hit: at the top dose activity change, negative = inhibition, hits mostly inhibitors | 95 tested, under 10 active | S16 Schwann cells Pmp22-HiBiT, luminescence, 48 h | shares compounds with PMP22 txn prim
# Numbers without * were called inactive; i = inactive; u = inconclusive; x = no result shown; [ ] = another dose, or the depositor's remark. Unless noted, the call rests on the fitted dose curve; in most records, active means well fitted curve in the direction sought with a large enough effect; inconclusive means small, poorly fitted or top-dose-only effect, or another doubt; inactive means no such curve, though single readings can be large; an effect the other way counts as inactive or inconclusive.
SMILES,PMP22 txn prim,S16 F2sN tox,pS6 MEF inh,GALC G270D up,SKOV3 invasion,NTMT1 inhibitor,NLuc sat counter,NLuc Km ctr,FLuc counter,S16 F2sN tox cnf,PMP22 txn conf,others
CCN(C(=O)c1cc2c(s1)-c1ccccc1OC2)c1cccc(C(F)(F)F)c1,20µM*,4%,-9%,i,5%,-17%,u,-20%,0%,u,-23%,
COc1ccc(-c2noc(CSc3nnc(-c4ccncc4)n3-c3ccccc3)n2)cc1,14µM*,u,-7%,i,i,-11%,u,u,-22%,-13%,6.1µM*,
Cc1cnc(-c2ccccc2C(C)C)nc1NCc1ccc(-c2cccnc2)cc1,x,x,x,x,x,18%,x,x,x,x,x,
O=C(c1c2c(nc3ccccc13)C(=O)N(C1CCCCC1)C2)N1CCN(c2ccc(F)cc2)CC1,10µM*,4%,-5%,i,8%,11%,-14%,7%,-8%,-6%,-36%,
O=C(Nc1cccc(-c2nc3ccccc3o2)c1)C(F)(F)F,8µM*,u,-1%,i,u,7%,u,u,u,21%,u,
Cn1c(=O)c(Oc2ccc(F)cc2F)cc2cnc(NC3CCOCC3)nc21,x,x,x,x,-20%,-2%,x,x,x,x,x,
COc1ccc(-n2c(C)nnc2SCc2nc(-c3ccc(OC)c(OC)c3)no2)cc1,u,-22%,0%,i,i,-3%,u,u,-5%,-20%,-41%,
Cc1ccc(NC(=O)CSc2nc3ccccc3nc2Cc2ccccc2)c(C)c1,9.5µM*,-3%,0%,i,-3%,3%,-4%,-3%,-1%,17%,u,
COc1ccc(CCNC(=O)c2ccc(Cn3c(=O)c4ccccc4n(Cc4cccc(Cl)c4)c3=O)cc2)cc1OC,u,7%,12%,i,118%,11%,-16%,3%,1%,3%,3%,
CC(C)COc1ccccc1C1CC(=O)Nc2cc3c(cc21)OCO3 (stereo not given),8.4µM*,-14%,u,i,i,-4%,u,u,-15%,-23%,u,
Oc1c(CN2CCCCC2)cc(COCc2ccccc2)c2cccnc12,x,x,x,x,x,-8%,x,x,x,x,x,
CCOC(=O)C1CCN(C(=O)C2CCN(c3nnc(C)c4c(C)n(-c5ccccc5)nc34)CC2)CC1,14µM*,18%,-5%,i,i,u,-10%,0%,3%,2%,-22%,
CCc1ccc(NC(=O)CSc2nc3ccccc3nc2Cc2ccc(C)cc2)cc1,-15%,-12%,-1%,i,i,-1%,x,x,x,x,x,
O=C1CC(c2ccccc2)Cc2[nH]c(=O)c(-c3nc(-c4ccc(F)cc4)cs3)cc21 (stereo not given),3.4µM*,-11%,u,i,-15%,u,u,u,-13%,4%,u,
Fc1ccc(Nc2c3c(nc4ccccc24)CCC3)cc1,14µM*,-4%,-14%,i,-7%,u,u,7%,10%,-20%,18µM*,
Fc1ccc(F)c(Nc2c3c(nc4ccc(Cl)cc24)CCC3)c1,19µM*,-10%,2%,i,i,-21%,u,u,3%,-2%,-31%,
COc1cc(/C=C/CO[C@@H]2O[C@H](CO)[C@@H](O)[C@H](O)[C@H]2O)cc(OC)c1O[C@@H]1O[C@H](CO)[C@@H](O)[C@H](O)[C@H]1O,x,x,x,x,x,-24%[29.8 µM],x,x,x,x,x,
CC1(C)CC[C@]2(C(=O)O)CC[C@]3(C)C(=CCC4[C@@]5(C)C[C@@H](O)[C@H](O)[C@](C)(CO)C5CC[C@]43C)[C@@H]2[C@@H]1O (stereo not given in full),x,x,x,x,x,16%[29.8 µM],x,x,x,x,x,
COc1ccc(-n2nc3c(N4CCCC(C(=O)NCCc5ccccc5C)C4)nnc(C)c3c2C)cc1 (stereo not given),18µM*,u,-5%,i,-24%,-3%,u,-2%,10%,u,u,
CN(C)CCN(Cc1ccco1)C(=O)c1cc2c(s1)-c1ccccc1OC2,17µM*,u,5.2µM*,i,u,-10%,-14%,4%,2%,u,u,
CCOC(=O)N1CCN(Cc2nc3cc(NC(=O)C(C)C)ccc3n2C(C)C)CC1,6.3µM*,u,u,i,i,-1%,-14%,4%,6%,4%,-18%,
O=C(Nc1ccc(-c2ccccc2)nc1)c1cccs1,x,x,x,x,x,12%,x,x,x,x,x,
CS(=O)(=O)c1ncc(Cl)c(C(=O)Nc2c(C(=O)c3ccc(Cl)cc3)oc3ccccc23)n1,-18%,1%,1%,i,i,-2%,x,x,x,x,x,
